Results filed as inconclusive are left out. Active and inactive are the calls of the source. Unless noted, calls come from the whole dose curve.
What was measured:
[1] = Nuclear factor erythroid 2-related factor 2/antioxidant responsive element (Nrf2/ARE) small molecule agonists: qHTS cell viability counter screen in human keratinocytes (AID 1919968; active = well fitted curve in the direction sought with a large enough effect in the repeat runs; an effect the other way counts as inactive or inconclusive; note: nearly all actives have a fitted effect of over 55% in size)
Summary of the method: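 KeratinoSens HaCaT cells, 1,500/well, preincubated 5 h, then exposed to compounds in DMSO for 23 h at 37 C/5% CO2. Viability read as CellTiter-Fluor fluorescence after 1 h, in the same wells as the ARE-luciferase read.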

[2] = Nuclear factor erythroid 2-related factor 2/antioxidant responsive element (Nrf2/ARE) small molecule agonists: luciferase reporter gene qHTS assay in human keratinocytes (AID 1919969); note: nearly all actives have a fitted effect of over 35% in size
[3] = target: Gonadotropin-releasing hormone receptor (Homo sapiens) (UniProt P30968); experiment: Human gonadotropin-releasing hormone receptor (GnRHR) small molecule agonists, calcium flux assay in GnRHR-HEK293 cells (AID 1920063); note: nearly all actives have a fitted effect of over 35% in size
Summary of the method: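 HEK293 cells stably expressing human GnRHR were dye-loaded for 1 h at 37 C. Compound was added in agonist mode and fluorescence (Ex/Em 480/540) recorded kinetically for 3 min. Fifteen concentrations, triplicates.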

[4] = target: KiSS-1 receptor (Homo sapiens) (UniProt Q969F8); experiment: Human kisspeptin (KISS1R) small molecule agonists, calcium flux assay in KISS1R-HEK293 cells (AID 1920064; active = well fitted curve in the direction sought with a large enough effect in the repeat runs; an effect the other way counts as inactive or inconclusive)
Summary of the method: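 HEK293 cells stably expressing human KISS1R were loaded with calcium dye for 1 h at 37 C, then given compound; fluorescence (Ex/Em 480/540) was read kinetically for 3 min. Fifteen concentrations, triplicate.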

[5] = G protein-coupled receptor (GPCR) small molecule agonists, calcium flux assay: HEK293 wild type cell line counter screen (AID 1920065)
Summary of the method: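 Wild-type HEK293 cells plated 18 h, loaded with calcium dye 1 h at 37 C, then compounds added in agonist mode (ATP as positive control). Kinetic fluorescence Ex/Em 480/540 recorded 3 min at 1 sec intervals; 15 concentrations, triplicate.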

[6] = p53 small molecule agonists, cell-based qHTS assay with human liver microsomes: qHTS cell viability counter screen (AID 1963579); note: nearly all actives have a fitted effect of over 45% in size
Summary of the method: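 p53RE-bla cells (4,000/well) were pre-incubated 5 h at 37 C, then given compounds in DMSO plus human liver microsomes (0.5 mg/mL final) and NADPH (0.5 mg/mL final) for 16 h at 37 C. Viability was read by CellTiter-Glo luminescence.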

[7] = p53 small molecule agonists, cell-based qHTS assay: qHTS cell viability counter screen (AID 1963581); note: nearly all actives have a fitted effect of over 45% in size
Summary of the method: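 p53RE-bla HCT-116 cells, compounds added 5 h after plating and incubated 16 h at 37 C. Cytotoxicity measured in the same wells as intracellular ATP by CellTiter-Glo luminescence after 30 min at room temperature.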

[8] = p53 small molecule agonists, cell-based qHTS assay (AID 1963582; active = well fitted activation curve with a large enough effect in the signal ratio in the repeat runs, not every such curve was filed as active; the % refers to the signal ratio)
Summary of the method: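 p53RE-bla reporter cells, compounds added in DMSO after 5 h plating, incubated 16 h at 37 C. Beta-lactamase read via 2 h room-temperature LiveBLAzer B/G FRET substrate, fluorescence intensity.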

[9] = target: 5-hydroxytryptamine receptor 2A (Homo sapiens) (UniProt P28223); experiment: 5-hydroxytryptamine receptor 2A (HTR2A) small molecule antagonists, cell-based qHTS assay (AID 1963586); note: nearly all actives have a fitted effect of over 45% in size
Summary of the method: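 Antagonist-mode intracellular calcium assay: DOI (4 nM) added after 5 min compound pre-incubation at room temperature to dye-loaded HTR2A-CHO cells. Fluorescence followed for 3 min, sampled every second.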

[10] = target: 5-hydroxytryptamine receptor 2A (Homo sapiens) (UniProt P28223); experiment: 5-hydroxytryptamine receptor 2A (HTR2A) small molecule agonists, cell-based qHTS assay (AID 1963587); note: nearly all actives have a fitted effect of over 30% in size
Summary of the method: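 CHO cells stably expressing human HTR2A, plated 18 h, loaded with calcium dye 1 h at 37 C. Agonist mode: compounds added and intracellular calcium fluorescence recorded kinetically for 2 min at 1 sec intervals.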

[11] = target: Muscarinic acetylcholine receptor M1 (Homo sapiens) (UniProt P11229); experiment: Cholinergic receptor muscarinic 1 (CHRM1) small molecule antagonists, cell-based qHTS assay (AID 1963588); note: nearly all actives have a fitted effect of over 40% in size
Summary of the method: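 CHRM1-CHO calcium-flux assay, antagonist mode. Cells were seeded 18 h, dye-loaded 1 h at 37 C and given compound for 5 min at RT, then acetylcholine was added at 50nM. FDSS fluorescence was read 3 min; 15 concentrations, three runs.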

[12] = cAMP Responsive Elements (CRE) small molecule agonists, cell-based qHTS assay (AID 1963590)
Summary of the method: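 CRE-bla HEK 293T cells, 2,000/well in DMEM with 10% dialyzed FBS and 25 mM HEPES, pre-incubated 18 h at 37 C, then exposed to compound 3 h at 37 C. Beta-lactamase reporter read with LiveBLAzer B/G FRET substrate after 2 h at room temperature.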

[13] = cAMP Responsive Elements (CRE) small molecule antagonists, cell-based qHTS assay (AID 1963591; active = well fitted inhibition curve with a large enough effect in the signal ratio in the repeat runs, not every such curve was filed as active; the % refers to the signal ratio)
Summary of the method: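 CRE-bla HEK293T cells plated 18 h, then given compound plus NKH477 at 0.25 uM final for 3 h at 37C. Beta-lactamase reporter read with LiveBLAzer B/G FRET substrate after 2 h at room temperature.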

[14] = target: Beta-2 adrenergic receptor (Homo sapiens) (UniProt P07550); experiment: Adrenergic beta2 receptor (ADRB2) small molecule antagonists, cell-based qHTS assay (AID 1963592); note: series mostly up to about 92 µM; nearly all actives have a fitted effect of over 50% in size
Summary of the method: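 Cells (CHO, stable ADRB2 overexpression) incubated 18-20hr at 37C; compounds added from DMSO; agonist mix (1nM isoproterenol, 100uM IBMX, 25uM Ro-20-1724) added; 0.5hr RT; d2-cAMP and anti-cAMP-cryptate added; 1hr RT; 665/615 nm read.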

[15] = target: Beta-2 adrenergic receptor (Homo sapiens) (UniProt P07550); experiment: Adrenergic beta2 receptor (ADRB2) small molecule agonists, cell-based qHTS assay (AID 1963593);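 note: CHO cells stably overexpressing human ADRB2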
Summary of the method: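 CHO cells stably over-expressing ADRB2 were plated overnight at 37C, then dosed with compounds plus a stimulation mix containing 100uM IBMX and 25uM Ro-20-1724 for 0.5hr at room temperature. cAMP was measured by HTRF competition, 1hr.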

[16] = target: D(2) dopamine receptor (Homo sapiens) (UniProt P14416); experiment: Dopamine D2 receptor (DRD2) small molecule agonists, cell-based qHTS assay (AID 1963594); note: nearly all actives have a fitted effect of over 35% in size
Summary of the method: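 HEK293 cells stably expressing human DRD2, pre-treated with PDE inhibitor Ro20-1724 (0.1 mM final) and compound 10 min at room temperature, then stimulated with NKH477 (200nM […]) for 30 min. cAMP read by HTRF (665/620 nm).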

[17] = target: D(2) dopamine receptor (Homo sapiens) (UniProt P14416); experiment: Dopamine D2 receptor (DRD2) small molecule antagonists, cell-based qHTS assay (AID 1963595; active = well fitted inhibition curve with a large enough effect in the signal ratio in the repeat runs, with a control signal flat; the % refers to the signal ratio)
Summary of the method: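 HEK293 cells stably expressing DRD2, preincubated with 0.1 mM Ro20-1724 and compounds 10 min, were stimulated with 200 nM NKH477 plus 12 nM quinpirole for 30 min at room temperature; cAMP measured by HTRF (665/620 nm).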

[18] = p53 small molecule agonists, cell-based qHTS assay with rat liver microsomes: qHTS cell viability counter screen (AID 1963580); note: nearly all actives have a fitted effect of over 45% in size
Summary of the method: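 p53RE-bla HCT-116 cells were exposed 16 h at 37 C to compounds with rat liver microsomes (0.5 mg/mL) and NADPH (0.5 mg/mL). Viability was measured in the same wells as ATP content by CellTiter-Glo luminescence.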

[19] = target: Muscarinic acetylcholine receptor M1 (Homo sapiens) (UniProt P11229); experiment: Cholinergic receptor muscarinic 1 (CHRM1) small molecule agonists, cell-based qHTS assay (AID 1963589); note: nearly all actives have a fitted effect of over 35% in size
Summary of the method: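 CHO cells stably expressing human CHRM1 were loaded with calcium dye for 1 h at 37 C, then compound was added in agonist mode. Intracellular calcium fluorescence was followed kinetically at 1 s intervals. Fifteen concentrations were tested in three independent runs.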

Measured: Potency

Chain of 5-hydroxytryptamine receptor 2A (Homo sapiens) (P28223 whole entry, looked up): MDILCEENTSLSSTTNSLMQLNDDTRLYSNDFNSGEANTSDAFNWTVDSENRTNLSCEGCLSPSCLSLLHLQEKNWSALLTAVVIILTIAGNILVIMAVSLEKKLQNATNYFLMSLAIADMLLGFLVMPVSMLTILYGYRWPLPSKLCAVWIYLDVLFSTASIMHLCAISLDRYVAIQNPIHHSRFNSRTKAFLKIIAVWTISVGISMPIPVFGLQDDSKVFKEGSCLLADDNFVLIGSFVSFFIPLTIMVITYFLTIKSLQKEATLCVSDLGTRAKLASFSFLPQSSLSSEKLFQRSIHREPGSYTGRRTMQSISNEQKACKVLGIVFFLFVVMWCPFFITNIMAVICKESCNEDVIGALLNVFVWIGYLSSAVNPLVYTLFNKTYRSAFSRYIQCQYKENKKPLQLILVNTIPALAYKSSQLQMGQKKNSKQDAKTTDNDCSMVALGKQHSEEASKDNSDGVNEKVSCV
Chain of KiSS-1 receptor (Homo sapiens) (Q969F8 whole entry, looked up): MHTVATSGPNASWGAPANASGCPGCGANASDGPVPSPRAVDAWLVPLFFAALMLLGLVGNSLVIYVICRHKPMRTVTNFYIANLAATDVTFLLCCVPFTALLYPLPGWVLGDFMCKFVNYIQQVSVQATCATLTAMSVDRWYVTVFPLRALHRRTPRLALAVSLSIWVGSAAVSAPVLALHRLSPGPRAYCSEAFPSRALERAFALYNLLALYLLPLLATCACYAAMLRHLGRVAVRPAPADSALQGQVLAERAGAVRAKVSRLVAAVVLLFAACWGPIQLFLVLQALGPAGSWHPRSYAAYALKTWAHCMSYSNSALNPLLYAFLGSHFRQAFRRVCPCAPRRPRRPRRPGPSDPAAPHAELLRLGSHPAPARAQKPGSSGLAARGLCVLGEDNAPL
Chain of D(2) dopamine receptor (Homo sapiens) (P14416 whole entry, looked up): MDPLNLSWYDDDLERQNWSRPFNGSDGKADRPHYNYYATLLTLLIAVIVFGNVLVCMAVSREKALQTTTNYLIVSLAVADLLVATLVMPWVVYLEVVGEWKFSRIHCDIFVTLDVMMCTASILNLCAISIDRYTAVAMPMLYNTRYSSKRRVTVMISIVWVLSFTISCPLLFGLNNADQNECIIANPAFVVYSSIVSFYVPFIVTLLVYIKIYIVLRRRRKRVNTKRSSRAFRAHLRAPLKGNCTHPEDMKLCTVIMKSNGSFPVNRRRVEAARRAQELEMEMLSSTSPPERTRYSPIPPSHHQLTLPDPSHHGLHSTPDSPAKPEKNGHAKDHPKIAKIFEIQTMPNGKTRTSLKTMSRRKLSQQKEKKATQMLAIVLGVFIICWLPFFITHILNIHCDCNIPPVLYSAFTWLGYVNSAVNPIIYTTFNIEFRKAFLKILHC
Chain of Gonadotropin-releasing hormone receptor (Homo sapiens) (P30968 whole entry, looked up): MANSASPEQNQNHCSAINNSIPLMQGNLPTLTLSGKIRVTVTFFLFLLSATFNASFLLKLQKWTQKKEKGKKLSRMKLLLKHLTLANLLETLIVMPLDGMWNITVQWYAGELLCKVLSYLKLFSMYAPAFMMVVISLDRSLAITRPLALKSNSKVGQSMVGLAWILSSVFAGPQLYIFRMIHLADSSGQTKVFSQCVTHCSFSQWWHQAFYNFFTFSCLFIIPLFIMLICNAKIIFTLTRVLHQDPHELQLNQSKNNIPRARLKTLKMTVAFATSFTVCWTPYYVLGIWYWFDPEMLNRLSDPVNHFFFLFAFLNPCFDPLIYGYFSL
Chain of Beta-2 adrenergic receptor (Homo sapiens) (P07550 whole entry, looked up): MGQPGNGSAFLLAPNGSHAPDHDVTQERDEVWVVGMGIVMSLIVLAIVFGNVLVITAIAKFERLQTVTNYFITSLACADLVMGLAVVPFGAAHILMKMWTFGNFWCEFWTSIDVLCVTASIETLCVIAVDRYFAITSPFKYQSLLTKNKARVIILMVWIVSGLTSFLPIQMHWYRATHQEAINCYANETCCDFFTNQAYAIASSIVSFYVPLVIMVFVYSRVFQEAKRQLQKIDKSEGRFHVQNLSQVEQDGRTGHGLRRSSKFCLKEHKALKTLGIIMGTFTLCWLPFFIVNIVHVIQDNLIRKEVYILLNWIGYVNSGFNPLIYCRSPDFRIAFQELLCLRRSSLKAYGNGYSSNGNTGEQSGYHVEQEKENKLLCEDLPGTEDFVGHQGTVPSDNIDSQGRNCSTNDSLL
Chain of Muscarinic acetylcholine receptor M1 (Homo sapiens) (P11229 whole entry, looked up): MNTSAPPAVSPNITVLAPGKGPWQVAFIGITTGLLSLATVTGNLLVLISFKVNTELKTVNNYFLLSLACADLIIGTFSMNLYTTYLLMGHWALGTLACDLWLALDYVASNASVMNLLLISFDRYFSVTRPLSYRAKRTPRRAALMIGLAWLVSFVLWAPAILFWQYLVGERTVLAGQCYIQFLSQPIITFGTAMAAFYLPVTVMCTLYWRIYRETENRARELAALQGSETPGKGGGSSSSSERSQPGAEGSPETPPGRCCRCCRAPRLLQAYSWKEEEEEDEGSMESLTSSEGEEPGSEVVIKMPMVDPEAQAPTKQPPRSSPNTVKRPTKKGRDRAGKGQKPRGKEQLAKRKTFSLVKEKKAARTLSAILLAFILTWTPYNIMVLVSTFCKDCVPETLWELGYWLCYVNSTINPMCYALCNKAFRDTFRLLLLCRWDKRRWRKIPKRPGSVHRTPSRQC

CCCC(=O)Cl
inactive: [1] | [2] | [3] | [4] | [5] | [6] | [7] | [8] | [9] | [10] | [11] | [12] | [13] | [14] | [15] | [16] | [17]

Clc1ccc(Cl)cc1
inactive: [1] | [2] | [3] | [4] | [5] | [6] | [18] | [7] | [8] | [9] | [10] | [11] | [12] | [13] | [14] | [15] | [16] | [17]

CC(C)N1C(=O)c2ccccc2NS1(=O)=O
inactive: [1] | [2] | [3] | [4] | [5] | [6] | [18] | [7] | [8] | [9] | [10] | [11] | [19] | [12] | [13] | [14] | [16] | [17]

CNC(C)(C)Cc1ccccc1
inactive: [1] | [2] | [3] | [4] | [5] | [6] | [18] | [7] | [9] | [10] | [11] | [19] | [12] | [13] | [14] | [16] | [17]

FC(F)(F)c1ccc(Cl)cc1
inactive: [1] | [2] | [3] | [4] | [5] | [6] | [18] | [7] | [8] | [9] | [19] | [12] | [13] | [14] | [15] | [16] | [17]

ClCCOCOCCCl
inactive: [1] | [2] | [3] | [4] | [5] | [6] | [18] | [7] | [8] | [9] | [10] | [11] | [19] | [12] | [13] | [14] | [16] | [17]

COP(=S)(OC)Oc1ccc([N+](=O)[O-])cc1
inactive: [1] | [2] | [3] | [4] | [5] | [6] | [18] | [7] | [8] | [9] | [10] | [11] | [19] | [12] | [13] | [14] | [15] | [16] | [17]

C=C1CC[C@@]2(O)[C@H]3Cc4ccc(O)c5c4[C@@]2(CCN3CC2CC2)[C@H]1O5
inactive: [1] | [2] | [3] | [4] | [5] | [6] | [18] | [7] | [8] | [9] | [10] | [11] | [19] | [12] | [13] | [14] | [16] | [17]
